# Shown are actives, neighbours in structure and some others; about 12% of the full set was active somewhere.
# HP1b chromo inh – HTS for Inhibitors of HP1-beta Chromodomain Interactions with Methylated Histone Tails | Chromobox protein homolog 1 (Homo sapiens), P83916 | AlphaScreen HP1-beta / biotin-H3K9me3 peptide binding | Potency, µM (series often up to 114 µM), inactives show at the top dose activity change, negative = inhibition, most hits filed as inhibitors | 390,000 compounds, 0.56% hits | AID 540317, 2011; further: nearly all actives have a fitted effect of over 70% in size
#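 AlphaScreen: HP1-beta (50 nM) preformed 30 min with biotin-H3(1-18)K9me3 peptide (50 nM) in PBS pH 7.4, 0.01% Tween-20. Compound added for 30 min at RT, then streptavidin donor/nickel chelate acceptor beads (10 ug/mL) for 30 min.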
# Sfp inh – qHTS Assay for Inhibitors of Bacillus subtilis Sfp phosphopantetheinyl transferase (PPTase); 4'-phosphopantetheinyl transferase ffp (Bacillus subtilis), Q9F4F7; Biochemical Sfp PPTase activity, qHTS; Potency, µM, without a hit: largest response in the series, negative = inhibition, actives largely listed as inhibitors; 310,000 compounds, 3.5% hits; AID 1490, 2009;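 further: the enzyme is Sfp with the accession as filed and its product quenches rhodamine fluorescence; 0% = enzyme reaction without inhibitor and -100% = no enzyme wells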
#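 Buffer: 50 mM Hepes-Na pH 7.6, 10 mM MgCl2, 0.01% Nonidet P-40, 0.01% BSA. Enzyme 15 nM, pre-exposed to compound 15 min; substrates then added and fluorescence change tracked over 30 min.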
# BAZ2B inh – qHTS Assay for Inhibitors of BAZ2B | AlphaScreen BAZ2B-H3K14Ac peptide displacement | Potency, µM (top dose mostly 114 µM), for the others: at the top dose activity change, negative = inhibition, usual class: inhibitors | 360,000 compounds, 4.4% hits | AID 504333, 2011; further: on the % scale 0 is the no-effect control and ±100 the full control effect; nearly all actives have a fitted effect of over 60% in size
#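 BAZ2B (50 nM) with biotin-H3(5-23)K14Ac peptide (50 nM) in PBS pH 7.4, 0.01% Tween-20, preformed 30 min, then compound 30 min at room temperature; top concentration 110uM. AlphaScreen streptavidin donor/nickel chelate acceptor beads (10 ug/mL final), 20 min dark, signal read.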
# JMJD2A Tudor inh – qHTS Assay for Inhibitors of JMJD2A-Tudor Domain; 390,000 compounds, 4.4% hits; Potency, µM (series often up to 114 µM), inactives show at the top dose activity change, negative = inhibition, actives largely listed as inhibitors; AID 504339, 2011; Lysine-specific demethylase 4A (Homo sapiens), O75164; AlphaScreen JMJD2A-Tudor / H3K4me3 peptide binding; further: on the % scale 0 is the no-effect control and ±100 the full control effect; nearly all actives have a fitted effect of over 50% in size
# L3MBTL1 block – qHTS Assay for the Inhibitors of L3MBTL1 | Lethal(3)malignant brain tumor-like protein 1 (Homo sapiens), Q9Y468 | AlphaScreen L3MBTL1–H3K9me1 peptide binding | Potency, µM (titrated, usually from 57.1 µM), inactives show top-dose activity, negative = inhibition, hits mostly inhibitors | 230,000 compounds, 0.66% hits; further: on the % scale 0 is the no-effect control and ±100 the full control effect; nearly all actives have a fitted effect of over 60% in size
#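 Read-out is AlphaScreen signal from streptavidin donor and nickel chelate acceptor beads (10 ug/mL final each) bridging L3MBTL1 (50 nM) and biotinylated K9-monomethylated H3(1-15) peptide (75 nM), after 30 min compound exposure at room temperature.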
# G9a block – qHTS Assay for Inhibitors of Histone Lysine Methyltransferase G9a; Histone-lysine N-methyltransferase EHMT2 (Homo sapiens), Q96KQ7; G9a H3K9 monomethylation, AlphaScreen, 2 h; Potency, µM (highest dose often 102 µM), for the others: at the top dose activity, negative = inhibition, usual class: inhibitors; 350,000 compounds, 8.8% hits; AID 504332, 2011; further: on the % scale 0 is the no-effect control and ±100 the full control effect; nearly all actives have a fitted effect of over 75% in size
#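 Methyltransferase reactions run at room temperature for 2 h (20 nM enzyme, 500 nM biotin-H3K9 peptide, 20 uM SAM) after a 15 min compound preincubation; product detected by AlphaScreen beads and anti-H3K9me1 antibody.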
# * marks the source's active call; other numbers are inactive results; u = inconclusive; x = no result shown; [ ] = dose if it differs, or a comment. The call rests on the fitted dose curve; in most records, active means well fitted curve in the direction sought with a large enough effect; inconclusive means small, poorly fitted or top-dose-only effect, or another doubt; inactive means no such curve, though single readings can be large; an effect the other way counts as inactive or inconclusive. Potency means the concentration at half of the fitted maximal effect.
SMILES,HP1b chromo inh,Sfp inh,BAZ2B inh,JMJD2A Tudor inh,L3MBTL1 block,G9a block
COc1ccc(NC(=S)N/C(=N/CS(=O)(=O)c2ccccc2)c2ccccc2)cc1,19.9%,-5.3%,5.0%,-19.0%,1.6%,u
Cc1ccc(OCCN2CCOCC2)cc1C,37.6%,-6.4%,1.7%,-9.7%,1.0%,-1.1%
Cc1cc(/C=N/NC(=O)c2ccccn2)c(C)n1-c1cccc([N+](=O)[O-])c1,u,u,44.7µM*,u,-2.4%,u
COc1ccc(OCCCCN(C)Cc2ccccc2)cc1,u,-26.5%,70.8µM*,20µM*,-8.9%,u
CCOc1ccc(OCCC(=O)N(CC(=O)Nc2ccccc2C(F)(F)F)Cc2ccco2)cc1,6.3%,x,50.1µM*,-18.2%,-27.6%,44.7µM*
COc1ccccc1N1CCN(C(=O)c2oc3ccc(F)cc3c2C)CC1,23.0%,-11.1%,-4.2%,-14.4%,-0.3%,-10.8%[59 µM]
O=C(Nc1ccccc1)N1CCCC2(CCN(C(=O)c3cccc(F)c3)CC2)C1,x,4.3%,x,x,x,-15.3%[12.7 µM]
CCOc1ccc(NC(=S)NNC(=O)c2cc(Br)ccc2Cl)cc1,-15.6%,-11.1%,-18.7%,-29.4%,6.3%,44.7µM*
O=C(N/N=C\c1cc([N+](=O)[O-])ccc1N1CCCC1)c1ccccn1,61.0%,-7.2%,-15.9%,-5.2%,-4.9%,-9.4%
Cc1cc(NC(=O)CSc2nnc(C3COc4ccccc4O3)o2)no1 (configuration not stated),8.3%,-1.2%,50.1µM*,-10.8%,-3.2%,u
Cc1cc(OCCn2ccnc2)cc(C(C)C)c1,22.4µM*,-13.1%,28.2µM*,0.794µM*,-15.7%,11.2µM*
COc1ccc(CN2C(=O)c3cccnc3C2Nc2ccc(C)cc2)cc1 (configuration not stated),-19.4%,-5.4%,u,-11.5%[57.1 µM],x,-31.5%[59 µM]
Cc1cc2c(OCC(CNC(C)(C)C)OC(=O)c3ccccc3)cccc2[nH]1 (configuration not stated),x,9.4%,x,x,x,15.8µM*
Cn1cccc1CC(=O)NNC(=S)Nc1ccc(F)cc1,12.2%,8.4%,-11.8%,u,-3.8%,u
CCCCNC(=O)CCC(=O)N1CCN(C(c2ccccc2)c2ccccc2)CC1,68.7%,20.1%,79.4µM*,-0.7%,-1.3%,2.3%
COc1cc(/C=N/NC(N)=O)ccc1OC(=O)c1ccc(C)cc1,x,17.4%,0.7%,x,7.0%,-6.4%[59 µM]
O=C(CSc1nnc(-c2cccs2)o1)NCC1CN(Cc2ccccc2)CCO1 (configuration not stated),10.5%,14.2%,56.2µM*,-26.9%,x,3.55µM*
CCCC1=NN2C(=N)/C(=C\c3cc(C)n(-c4cc(C)cc(C)c4)c3C)C(=O)N=C2S1,12.7%,20µM*,2.3%,u,-8.8%,5.0%[59 µM]
COc1cccc(C2CC(=O)Nc3c2c(=O)[nH]c2nc4ccccc4n32)c1 (configuration not stated),21.6%,x,-20.0%,-14.9%,x,-4.1%[59 µM]
Cc1cc(C)c(NC(=O)C(=O)NCCc2csc(-c3ccc(F)cc3)n2)c(C)c1,12.2%[57 µM],x,1.7%,-14.4%,x,13.5%[59 µM]
O=c1[nH]c2cc3c(cc2cc1CN(CCc1ccccc1)Cc1nnnn1C1CCCC1)OCCO3,x,u,-18.1%,x,6.8%,15.8µM*
COc1ccccc1CNC(=O)COC(=O)c1ccccc1SCC(=O)N1CCCC1,2.8%,x,2.6%,-8.3%,3.4%,u
Cc1cc(C)cc(C(=O)OCC(=O)N2CCCCCC2)c1,31.3%,x,0.1%,-6.1%,11.0%,5.3%[59 µM]
COc1ccc(NS(=O)(=O)c2cc3c(cc2C)N(C)CCO3)cc1,-12.5%,0.1%,50.1µM*,u,-6.1%,11.1%
COc1ccc(C(=S)N2CCOCC2)cc1OC(=O)c1ccccc1Cl,u,56.2µM*,-28.6%,u,x,11.2µM*
SMILES,HP1b chromo inh,Sfp inh,BAZ2B inh,JMJD2A Tudor inh,L3MBTL1 block,G9a block
O=[N+]([O-])c1ccccc1N=NNc1ccccc1,u,x,x,20µM*,x,x
COc1cc(NC(=O)c2ccccc2)c(OC)cc1NC(=O)CN1C(=O)N(C)C2(CCCCC2)C1=O,-22.4%,x,u,u,-11.5%,79.4µM*
O=C1[C@H]2[C@H]3[C@H](O)[C@H](O)C/C(=N/OC[C@@H](O)COCc4ccco4)[C@H]3CC[C@@H]2C(=O)N1c1cccc(Oc2ccccc2)c1,x,-13.5%,x,x,x,x
O=[N+]([O-])c1ccc(/C=N/Nc2nc(N3CCCCCC3)nc(N3CCCCCC3)n2)o1,-25.4%,-12.3%,u,u,-21.3%,10µM*
COc1cccc(-c2nc(NC3CCCC3)c3ccccc3n2)c1O,-16.3%,6.8%,35.5µM*,u,x,u
C#CCOCCOCCOCCNc1nc(N2CCOCC2)nc(N2CCN(C(=O)[C@H]([C@@H](C)CC)n3cc(CCCCN)nn3)CC2)n1,16.3%,-5.1%,u,u,7.2%,50.1µM*
Cc1sc2ncnc(N3CCC(C(=O)Nc4ccc(S(N)(=O)=O)cc4)CC3)c2c1C,10.6%,x,-4.8%,-25.2%,-12.1%,u
CC(C)CN(C[C@@H](O)[C@H](Cc1ccccc1)NC(=O)O[C@H]1CO[C@H]2OCC[C@H]21)S(=O)(=O)c1ccc(N)cc1,x,11.8%,x,x,x,7.6%[12.7 µM]
Cc1ccc(C)c(NC(=O)CSc2nnc(CSc3nc(C)cc(C)n3)n2Cc2ccco2)c1,6.8%,44.7µM*,-28.0%,-20.7%,-4.3%,u
Cc1cc(C(=O)CSc2nnc(-c3cccnc3)n2-c2ccccc2F)c(C)n1CC1CCCO1 (configuration not stated),8.3%,-1.2%,-10.2%,-20.3%,x,u
COc1ccc2[nH]c(=O)c(-c3noc(-c4ccccc4)n3)cc2c1,42.5%,u,50.1µM*,u,-10.4%,u
Cc1ccc(N=Nc2ccc(O)c(P(=O)(c3ccccc3)c3ccccc3)c2)cc1,-19.0%,2.4%,u,11.2µM*,-9.8%,u
Cc1ccc2c(CN3CCCCC3CCO)cc(=O)oc2c1 (configuration not stated),32.0%,10.7%,3.1%,0.3%,x,25.1µM*

# Source: PubChem BioAssay
